Hits are enriched below; roughly 5.7% of the tested compounds scored in any of these assays.
BAZ2B block = qHTS Assay for Inhibitors of BAZ2B; AID 504333, 2011; Bromodomain adjacent to zinc finger domain protein 2B (Homo sapiens), Q9UIF8; Potency, µM (doses to about 114 µM), hits mostly inhibitors; actives 4.4% (n = 360,000); AlphaScreen BAZ2B-H3K14Ac peptide displacement; note: nearly all actives have a fitted effect of over 60% in size
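In this displacement format the biotinylated H3(5-23) peptide acetylated at Lys14 serves as ligand at 50 nM, with BAZ2B at 50 nM in PBS pH 7.4 containing 0.01% Tween-20. Donor and acceptor beads are 10 ug/mL final.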
PI5P4Ka inh = qHTS for Inhibitors of phosphatidylinositol 5-phosphate 4-kinase (PI5P4K); actives 1.2% (n = 330,000); Phosphatidylinositol 5-phosphate 4-kinase type-2 alpha (Homo sapiens), P48426; AID 652105, 2013; max response, %; PI5P4Kalpha enzyme, ADP-Glo luminescence, 60 min; stronger effect = lower value; active = max response of -50% or lower; inconclusive = between -30% and -50%; inactive = -30% or higher; note: value at the top dose of about 77 µM
Target sequence (P48426 whole entry, looked up): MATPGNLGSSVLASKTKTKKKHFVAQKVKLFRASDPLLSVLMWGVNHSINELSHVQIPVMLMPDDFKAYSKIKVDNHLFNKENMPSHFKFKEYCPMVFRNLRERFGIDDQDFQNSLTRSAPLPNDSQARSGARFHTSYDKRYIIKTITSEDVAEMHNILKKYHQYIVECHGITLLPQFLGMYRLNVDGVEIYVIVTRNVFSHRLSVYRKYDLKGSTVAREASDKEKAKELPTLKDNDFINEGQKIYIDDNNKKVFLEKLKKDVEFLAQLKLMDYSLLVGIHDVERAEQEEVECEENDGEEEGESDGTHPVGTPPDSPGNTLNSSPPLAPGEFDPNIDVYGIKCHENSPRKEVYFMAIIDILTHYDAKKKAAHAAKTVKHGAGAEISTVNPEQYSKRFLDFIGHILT
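Enzyme plus substrate dispensed, test compounds pinned in, then ATP (5 microM final) added. After 60 min at RT, ADP-Glo reagent 1 for 45 min and reagent 2 for 30 min preceded luminescence imaging.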
KDM4E inh = qHTS Assay for Inhibitors of Human Jumonji Domain Containing 2E (JMJD2E); Lysine-specific demethylase 4E (Homo sapiens), B2RXH2; JMJD2E catalytic domain, FDH-coupled NADH fluorescence (FDH is formaldehyde dehydrogenase); Potency, µM (highest dose often 57.1 µM), usual class: inhibitors; actives 1.6% (n = 230,000); active = well fitted inhibition curve with a large enough effect, not every such curve was filed as active; inconclusive = small, poorly fitted or top-dose-only effect, or another doubt; inactive = no such curve, though single readings can be large or run the other way; note: nearly all actives have a fitted effect of over 50% in size
JMJD2A Tudor = qHTS Assay for Inhibitors of JMJD2A-Tudor Domain; AID 504339, 2011; AlphaScreen JMJD2A-Tudor / H3K4me3 peptide binding; Potency, µM (titrated, usually from 114 µM), most hits filed as inhibitors; actives 4.4% (n = 390,000); note: nearly all actives have a fitted effect of over 50% in size
L3MBTL1 inh = qHTS Assay for the Inhibitors of L3MBTL1 | Lethal(3)malignant brain tumor-like protein 1 (Homo sapiens), Q9Y468 | actives 0.66% (n = 230,000) | AlphaScreen L3MBTL1–H3K9me1 peptide binding | Potency, µM (series often up to 57.1 µM), actives largely listed as inhibitors | AID 485360, 2010; note: nearly all actives have a fitted effect of over 60% in size
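Read-out is AlphaScreen signal from streptavidin donor and nickel chelate acceptor beads (10 ug/mL final each) bridging L3MBTL1 (50 nM) and biotinylated K9-monomethylated H3(1-15) peptide (75 nM), after 30 min compound exposure at room temperature.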
HP1b binding inh = HTS for Inhibitors of HP1-beta Chromodomain Interactions with Methylated Histone Tails; Chromobox protein homolog 1 (Homo sapiens), P83916; AlphaScreen HP1-beta / biotin-H3K9me3 peptide binding; Potency, µM (highest dose often 114 µM), actives largely listed as inhibitors; actives 0.56% (n = 390,000); note: nearly all actives have a fitted effect of over 70% in size
Target sequence (P83916 whole entry, looked up): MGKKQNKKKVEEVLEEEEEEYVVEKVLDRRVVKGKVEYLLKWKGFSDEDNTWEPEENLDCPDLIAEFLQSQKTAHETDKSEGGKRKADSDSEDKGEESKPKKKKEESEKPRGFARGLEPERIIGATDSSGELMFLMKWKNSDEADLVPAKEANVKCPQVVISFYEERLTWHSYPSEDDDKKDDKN
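Compound inhibition of the preformed complex between 50 nM HP1-beta and 50 nM biotinylated H3K9me3 peptide was read by AlphaScreen. Buffer was PBS pH 7.4 with 0.01% Tween-20. Incubations ran 30 min at room temperature, with 10 ug/mL donor/acceptor beads.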
Each line names hits and unclear results; the compound was inactive in the other large screens. Unless noted, calls come from the whole dose curve; as a rule, active = well fitted inhibition curve with a large enough effect; inconclusive = small, poorly fitted or top-dose-only effect; inactive = no such curve, though single readings can be large or run the other way.

COc1ccc(-n2nnnc2C2CCN(S(=O)(=O)c3cccc(Cl)c3C)CC2)cc1	none (no result: PI5P4Ka inh, KDM4E inh, L3MBTL1 inh)
COc1cc2ccc(=O)oc2c(O)c1O	KDM4E inh inconclusive, JMJD2A Tudor 6.3µM (no result: BAZ2B block, L3MBTL1 inh)
Cc1ccc(C)c(NC(=S)N(C)CCc2ccccn2)c1	JMJD2A Tudor inconclusive
COCCCN1C(=O)C(CC(=O)NC2CCCCC2)CC(C(=O)N(C)C)=C1C (configuration not stated)	none (no result: BAZ2B block, KDM4E inh, JMJD2A Tudor, L3MBTL1 inh, HP1b binding inh)
Cc1nn(CC(=O)N/N=C/c2cccs2)c(C)c1[N+](=O)[O-]	none
CN1CCN(C(=O)CCN2C(=O)/C(=C/c3ccc(F)cc3)SC2=S)CC1	BAZ2B block inconclusive (no result: KDM4E inh, L3MBTL1 inh)
COc1ccccc1N1CCN(/N=C/C=C\c2ccccc2[N+](=O)[O-])CC1	BAZ2B block 13µM, KDM4E inh inconclusive, JMJD2A Tudor 22µM, L3MBTL1 inh inconclusive, HP1b binding inh 14µM
Cc1ccc2c(=O)cc(C(=O)Nc3ccc(S(=O)(=O)Nc4onc(C)c4C)cc3)oc2c1C	JMJD2A Tudor 56µM (no result: PI5P4Ka inh, KDM4E inh, L3MBTL1 inh)
Cc1cccc(-n2c(=O)[nH]c3c(C(N)=O)nc(-c4ccccc4Cl)nc32)c1	KDM4E inh 1.8µM, JMJD2A Tudor inconclusive
C[N+]1(CCOc2ccc([N+](=O)[O-])cc2)CCOCC1	BAZ2B block inconclusive, JMJD2A Tudor 56µM, HP1b binding inh inconclusive
CC12CCC=CC1C(c1ccc3ccccc3c1C=Cc1ccccc1)N(Cc1ccccc1)C2=O (configuration not stated)	none (no result: BAZ2B block, PI5P4Ka inh, KDM4E inh, L3MBTL1 inh)
CCCCCOC(=O)Nc1ccc(S(=O)(=O)Nn2cnnc2)cc1	JMJD2A Tudor 89µM (no result: PI5P4Ka inh)
COc1ccccc1-n1cnc2cc(NCc3ccco3)ccc21	JMJD2A Tudor inconclusive
O=c1cc(CSc2ccccc2)nc(-c2ccncc2)[nH]1	none
CC1(C)OC1COc1c2ccoc2cc2oc(=O)ccc12 (configuration not stated)	KDM4E inh 32µM
COc1ccc(C2N(c3cc(C)on3)C(=O)C3CCCN32)cc1OC (configuration not stated)	BAZ2B block inconclusive, JMJD2A Tudor 20µM (no result: PI5P4Ka inh)
COc1cccc(OCCSc2nc3ccccc3n2CC(=O)N2CCOCC2)c1	none (no result: PI5P4Ka inh, KDM4E inh, L3MBTL1 inh)
COc1ccc(N2CCN(C(=O)CCC(=O)N3CCOc4ccc(C)cc43)CC2)cc1	JMJD2A Tudor inconclusive (no result: KDM4E inh)
CC(C)(O)C(O)COc1c2ccoc2cc2oc(=O)ccc12 (configuration not stated)	KDM4E inh inconclusive, L3MBTL1 inh inconclusive
COc1ccc(CN(C)CCc2ccccn2)c(OC)c1OC	BAZ2B block 28µM, KDM4E inh inconclusive, JMJD2A Tudor 1µM, HP1b binding inh inconclusive
Cc1ncoc1C(=O)N1CCc2c([nH]c3ccccc23)C1c1ccccc1F (configuration not stated)	BAZ2B block 50µM, JMJD2A Tudor inconclusive
Cc1cccc(OCC(=O)Nc2ccncc2)c1C	none (no result: KDM4E inh)
COc1cc(OC)c2c(-c3ccccc3)cc(=O)oc2c1C(CC(=O)N1CCN(c2ccccc2)CC1)c1ccc2c(c1)OCO2 (configuration not stated)	BAZ2B block inconclusive (no result: PI5P4Ka inh, JMJD2A Tudor, L3MBTL1 inh, HP1b binding inh)
Cc1cccc(OCC(=O)Nc2ncn[nH]2)c1C	BAZ2B block 50µM (no result: L3MBTL1 inh)
O=c1c2ccccc2nc(/C=C/c2ccccc2)n1CCc1ccccc1	none
c1cc(SSc2ccncc2)ccn1	BAZ2B block inconclusive, PI5P4Ka inh -70, JMJD2A Tudor 14µM, HP1b binding inh inconclusive (no result: KDM4E inh, L3MBTL1 inh)
Oc1ccc(/C=N/NC(=S)N/N=C/c2ccc(O)cc2)cc1	PI5P4Ka inh -51, L3MBTL1 inh inconclusive
CN1/C(=C\C(=O)Nc2ccc(Br)cc2)C(C)(C)c2ccccc21	BAZ2B block inconclusive, KDM4E inh inconclusive
O=C(C1CC(=O)N(c2ccc3c(c2)OCCO3)C1)N1CCN(c2ccccc2)CC1 (configuration not stated)	BAZ2B block 50µM, PI5P4Ka inh inconclusive, JMJD2A Tudor inconclusive, L3MBTL1 inh inconclusive
CCOCCCn1c(SCC(=O)NCc2ccco2)nc2c(sc3ccccc32)c1=O	KDM4E inh inconclusive (no result: L3MBTL1 inh)
O=C(O)c1ccc(/C=C/c2ccc3cccc(O)c3n2)cc1	KDM4E inh 8.9µM (no result: L3MBTL1 inh)
COc1ccc(-c2csc(NC(=O)c3ccccc3NS(=O)(=O)c3ccc(F)c(F)c3)n2)cc1	BAZ2B block 45µM, KDM4E inh inconclusive, JMJD2A Tudor 56µM, HP1b binding inh inconclusive
CCOc1ccc(NCc2cccn2-c2nnc(N3CCC(C(=O)NCCCN4CCCCC4C)CC3)s2)cc1 (configuration not stated)	BAZ2B block inconclusive, JMJD2A Tudor 40µM (no result: KDM4E inh, L3MBTL1 inh)
COc1cccc(C(=O)/C=C/Nc2ccc(S(=O)(=O)Nc3onc(C)c3C)cc2)c1	BAZ2B block inconclusive
CCOC(=O)c1c(C)[nH]c(CCC(=O)NCc2cc(Br)ccc2OC)c1C	JMJD2A Tudor inconclusive (no result: PI5P4Ka inh, KDM4E inh, L3MBTL1 inh)
COc1ccc(/C=C(\C#N)c2nc3ccccc3n2C)c(OC)c1	none (no result: PI5P4Ka inh, KDM4E inh, L3MBTL1 inh)
COc1ccc(N2CCN(C(=O)CCCN3C(=O)c4cccc5cccc(c45)C3=O)CC2)cc1	BAZ2B block 39.8µM, KDM4E inh inconclusive, JMJD2A Tudor inconclusive (no result: PI5P4Ka inh)
CC(C)c1cc(-c2nc(-c3ccccc3)no2)n[nH]1	none (no result: PI5P4Ka inh, KDM4E inh, L3MBTL1 inh)

Source: PubChem
